The results in this text go back to PubChem BioAssay (EPA / NIEHS).

Molecules are shown by their SMILES. The source made the active and inactive calls. Rule for the calls: active = hit-call score of the fitted dose curve at least 0.9, where 1 is the maximum; inactive = score below 0.9.

Common to all, as to conditions: mRNA level, 48 h; actives raise or lower the signal
Read-out in test [1]: Cytochrome P450 (CYP24A1), CYP24A1 (gene 1591)
Put plainly: LTEA_HepaRG_CYP24A1: Life Technologies and Expression Analysis (LTEA) Assay for Cytochrome P450 (CYP24A1) using HepaRG (AID 2283478). The method in brief:
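HepaRG, 48 h chemical exposure, 8-pt half-log CRC from 100 uM, 0.5% DMSO vehicle, duplicates. Endpoint: CYP24A1 mRNA by Fluidigm TaqMan qRT-PCR, normalized ACTB/GAPDH/POLR2A; gain/loss fit vs DMSO.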

Read-out in test [2]: Cytochrome P450 (CYP1A2), CYP1A2 (gene 1544)
The test can be described thus: LTEA_HepaRG_CYP1A2: Life Technologies and Expression Analysis (LTEA) Assay for Cytochrome P450 (CYP1A2) using HepaRG (AID 2283479). In a few lines: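 CYP1A2 transcript induction or loss, quantified by Fluidigm qRT-PCR against three housekeeping genes, was fitted bidirectionally against 0.5% DMSO controls. Human HepaRG cells received eight half-log concentrations from 100 uM over 48 h.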

Read-out in test [3]: cysteine-aspartic acid protease (CASP8), CASP8 (gene 841)
Put plainly: LTEA_HepaRG_CASP8: Life Technologies and Expression Analysis (LTEA) Assay for cysteine-aspartic acid protease (CASP8) using HepaRG (AID 2283480). The method in brief:
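HepaRG, 48 h exposure, duplicate wells; 8 conc, half-log from 100 uM, 0.5% DMSO. Serum-free induction medium. CASP8 mRNA by TaqMan qRT-PCR, norm. ACTB/GAPDH/POLR2A; gain/loss fitted vs DMSO.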

Read-out in test [4]: Cytochrome P450 (CYP2B6), CYP2B6 (gene 1555)
The test can be described thus: LTEA_HepaRG_CYP2B6: Life Technologies and Expression Analysis (LTEA) Assay for Cytochrome P450 (CYP2B6) using HepaRG (AID 2283481). The method in brief:
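HepaRG cells plated 48 h, switched to serum-free induction medium, then dosed 48 h (8 points, half-log from 100 uM, 0.5% DMSO). RNA isolated; CYP2B6 expression measured by qRT-PCR; gain or loss fitted relative to DMSO.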

Read-out in test [5]: Cytochrome P450 2C19 (Homo sapiens) (UniProt P33261)
The test can be described thus: LTEA_HepaRG_CYP2C19: Life Technologies and Expression Analysis (LTEA) Assay for CYP2C19 using HepaRG (AID 2283482). In a few lines: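 Transcript levels of CYP2C19 were quantified by qRT-PCR after HepaRG cells were treated for 48 hours with test chemicals up to 100 uM (eight half-log concentrations, 0.5% DMSO vehicle). Gain or loss of signal was fitted relative to DMSO.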

Read-out in another test: CYP2C8 (gene 1558)
The test can be described thus: LTEA_HepaRG_CYP2C8: Life Technologies and Expression Analysis (LTEA) Assay for CYP2C8 using HepaRG (AID 2283483). In a few lines: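 CYP2C8 mRNA induction or loss, by qRT-PCR normalized to ACTB/GAPDH/POLR2A, is read in HepaRG cells after 48 h treatment. Concentrations run from 100 uM down in half-log dilutions, with 0.5% DMSO as vehicle and baseline.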

Read-out in a further test: CYP2C9 (gene 1559)
The test can be described thus: LTEA_HepaRG_CYP2C9: Life Technologies and Expression Analysis (LTEA) Assay for CYP2C9 using HepaRG (AID 2283484). The method in brief:
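Cells plated 48 h, switched to serum-free induction medium, then treated in duplicate for 48 h at eight concentrations (max 100 uM, 0.5% DMSO). RNA then analysed by qRT-PCR for CYP2C9; curves fitted in both directions relative to DMSO.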

Read-out in the next test: CYP2E1 (gene 1571)
The test can be described thus: LTEA_HepaRG_CYP2E1: Life Technologies and Expression Analysis (LTEA) Assay for CYP2E1 using HepaRG (AID 2283485). In a few lines:
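HepaRG cells, plated 48 h, then exposed 48 h in serum-free induction medium to eight half-log concentrations from 100 uM in 0.5% DMSO, duplicate. CYP2E1 mRNA by qRT-PCR, normalized to ACTB/GAPDH/POLR2A; bidirectional fit versus DMSO.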

Read-out in a further test: CYP4A11 (gene 1579)
Put plainly: LTEA_HepaRG_CYP4A11: Life Technologies and Expression Analysis (LTEA) Assay for CYP4A11 using HepaRG (AID 2283486). The method in brief:
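HepaRG, 48 h chem exposure, 8 conc (100 uM top, half-log), 0.5% DMSO vehicle; qRT-PCR readout, housekeeping-gene normalized; bidirectional curve fit vs DMSO baseline.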

Read-out in test [6]: DNA damage-inducible transcript 3 (DDIT3), DDIT3 (gene 1649)
Put plainly: LTEA_HepaRG_DDIT3: Life Technologies and Expression Analysis (LTEA) Assay for DNA damage-inducible transcript 3 (DDIT3) using HepaRG (AID 2283488). The method in brief: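 HepaRG cells, 48 h after plating, exposed 48 h in serum-free induction medium to 8 half-log concentrations up to 100 uM in 0.5% DMSO, in duplicate. DDIT3 mRNA measured by TaqMan qRT-PCR, normalized to ACTB, GAPDH and POLR2A. Fitted bidirectionally against DMSO.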

Read-out in test [7]: Pro-epidermal growth factor (Homo sapiens) (UniProt P01133)
Put plainly: LTEA_HepaRG_EGF: Life Technologies and Expression Analysis (LTEA) Assay for Epidermal growth factor (EGF) using HepaRG (AID 2283489). In a few lines: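 HepaRG, 48 h dosing, 100 uM top, half-log x8, 0.5% DMSO. Readout: TaqMan qRT-PCR (Fluidigm array), housekeeping-normalized. Gain or loss of signal fit vs DMSO.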

Read-out in test [8]: Early growth response protein 1 (EGR1) transcription factor, EGR1 (gene 1958)
The test can be described thus: LTEA_HepaRG_EGR1: Life Technologies and Expression Analysis (LTEA) Assay for Early growth response protein 1 (EGR1) transcription factor using HepaRG (AID 2283490). The method in brief: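 Read-out is EGR1 mRNA level by qRT-PCR, normalized to three housekeeping genes and analysed for gain or loss of signal against 0.5% DMSO. Source cells: human HepaRG, treated 48 h at up to 100 uM in half-log dilutions.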

Read-out in test [9]: Ezrin (EZR), EZR (gene 7430)
Put plainly: LTEA_HepaRG_EZR: Life Technologies and Expression Analysis (LTEA) Assay for Ezrin (EZR) using HepaRG (AID 2283491). The method in brief: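 Gain or loss of EZR mRNA is scored relative to 0.5% DMSO in human HepaRG cultures treated 48 h with test chemicals in duplicate, eight half-log concentrations from 100 uM.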

Read-out in test [10]: Cytochrome P450 3A7 (Homo sapiens) (UniProt P24462)
The test can be described thus: LTEA_HepaRG_CYP3A7: Life Technologies and Expression Analysis (LTEA) Assay for CYP3A7 using HepaRG (AID 2283492). The method in brief: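 Human HepaRG liver cells, 48 h post-plating, switched to serum-free induction medium and exposed in duplicate for 48 h. Dosing: 100 uM top, half-log dilutions, 8 points, 0.5% DMSO vehicle. Read-out: CYP3A7 mRNA, gain or loss fitted against DMSO baseline.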

Read-out in the next test: CYP3A5 (gene 1577)
The test can be described thus: LTEA_HepaRG_CYP3A5: Life Technologies and Expression Analysis (LTEA) Assay for CYP3A5 using HepaRG (AID 2283493). In a few lines: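 HepaRG cells, plated 48 h then in serum-free induction medium, dosed in duplicate for 48 h with eight half-log concentrations up to 100 uM in 0.5% DMSO. Gene mRNA by Fluidigm TaqMan qRT-PCR, normalized to ACTB, GAPDH, POLR2A.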

Read-out in test [11]: Fatty Acid-Binding Protein 1 (FABP1), FABP1 (gene 2168)
The test can be described thus: LTEA_HepaRG_FABP1: Life Technologies and Expression Analysis (LTEA) Assay for Fatty Acid-Binding Protein 1 (FABP1) using HepaRG (AID 2283494). In a few lines:
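HepaRG, 48 h post-plating switched to serum-free induction medium, then dosed 48 h (duplicate, 8 pts, ≤100 uM, 0.5% DMSO). RNA → Fluidigm TaqMan qRT-PCR, FABP1 normed to ACTB/GAPDH/POLR2A. Bidirectional curve fit vs DMSO.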

Read-out in test [12]: Cytochrome P450 7A1 (Homo sapiens) (UniProt P22680)
Put plainly: LTEA_HepaRG_CYP7A1: Life Technologies and Expression Analysis (LTEA) Assay for Cytochrome P450 7A1 (CYP7A1) using HepaRG (AID 2283496). In a few lines:
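HepaRG cells plated 48 h, then switched to serum-free induction medium and exposed in duplicate for 48 h to 8-point half-log series from 100 uM in 0.5% DMSO. CYP7A1 mRNA by qRT-PCR (TaqMan), normalized to ACTB/GAPDH/POLR2A; bidirectional fit versus DMSO.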

Read-out in test [13]: Glutathione S-Transferase (GSTA2), GSTA2 (gene 2939)
Put plainly: LTEA_HepaRG_GSTA2: Life Technologies and Expression Analysis (LTEA) Assay for Glutathione S-Transferase (GSTA2) using HepaRG (AID 2283497). The method in brief: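 HepaRG, 48 h dosing, 8-pt half-log CRC from 100 uM, 0.5% DMSO vehicle, n=2; RNA → Fluidigm TaqMan qRT-PCR; GSTA2 vs ACTB/GAPDH/POLR2A; gain/loss fit vs DMSO.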

Read-out in test [14]: Cytochrome P450 3A4 (Homo sapiens) (UniProt P08684)
The test can be described thus: LTEA_HepaRG_CYP3A4: Life Technologies and Expression Analysis (LTEA) Assay for CYP3A4 using HepaRG (AID 2283487). In a few lines:
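In a human hepatic line (HepaRG), duplicate wells were treated 48 h with up to 100 uM chemical in half-log dilutions. Endpoint: CYP3A4 mRNA induction or loss relative to 0.5% DMSO vehicle, by qRT-PCR.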

Read-out in test [15]: Cytochrome P450 4A22 (Homo sapiens) (UniProt Q5TCH4)
Put plainly: LTEA_HepaRG_CYP4A22: Life Technologies and Expression Analysis (LTEA) Assay for Cytochrome P450 4A22 (CYP4A22) using HepaRG (AID 2283495). In a few lines:
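Readout is CYP4A22 transcript induction or loss, quantified by qRT-PCR and normalized to ACTB, GAPDH and POLR2A. Human HepaRG cells receive test chemicals for 48 h at eight half-log concentrations from 100 uM in 0.5% DMSO.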

Chain of Cytochrome P450 3A7 (Homo sapiens) (P24462 whole entry, looked up): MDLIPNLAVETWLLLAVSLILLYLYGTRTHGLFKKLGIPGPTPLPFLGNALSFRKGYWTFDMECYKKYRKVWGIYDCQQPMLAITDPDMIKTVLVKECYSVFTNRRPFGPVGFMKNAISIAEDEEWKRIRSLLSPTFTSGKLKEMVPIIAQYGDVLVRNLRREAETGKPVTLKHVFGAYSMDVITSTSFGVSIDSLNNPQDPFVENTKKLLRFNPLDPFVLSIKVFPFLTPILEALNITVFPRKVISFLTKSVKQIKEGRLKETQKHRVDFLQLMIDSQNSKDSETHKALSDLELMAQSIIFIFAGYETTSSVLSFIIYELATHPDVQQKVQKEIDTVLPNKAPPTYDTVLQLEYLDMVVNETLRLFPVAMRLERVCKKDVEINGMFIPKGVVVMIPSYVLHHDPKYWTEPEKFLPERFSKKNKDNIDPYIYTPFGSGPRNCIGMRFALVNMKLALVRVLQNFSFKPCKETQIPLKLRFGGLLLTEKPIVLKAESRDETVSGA
Chain of Cytochrome P450 2C19 (Homo sapiens) (P33261 whole entry, looked up): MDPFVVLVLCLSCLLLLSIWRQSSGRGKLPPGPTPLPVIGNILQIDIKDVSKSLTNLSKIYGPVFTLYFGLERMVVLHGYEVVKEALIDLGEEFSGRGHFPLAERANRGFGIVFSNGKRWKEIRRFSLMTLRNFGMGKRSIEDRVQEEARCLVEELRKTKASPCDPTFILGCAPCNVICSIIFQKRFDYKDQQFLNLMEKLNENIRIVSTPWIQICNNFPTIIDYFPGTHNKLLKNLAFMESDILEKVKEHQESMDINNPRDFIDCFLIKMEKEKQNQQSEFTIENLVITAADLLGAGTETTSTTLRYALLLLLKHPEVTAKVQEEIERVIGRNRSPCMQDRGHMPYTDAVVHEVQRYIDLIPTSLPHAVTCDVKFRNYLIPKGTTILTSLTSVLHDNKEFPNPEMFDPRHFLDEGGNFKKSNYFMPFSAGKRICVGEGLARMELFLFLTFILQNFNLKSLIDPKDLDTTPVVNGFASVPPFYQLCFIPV
Chain of Cytochrome P450 3A4 (Homo sapiens) (P08684 whole entry, looked up): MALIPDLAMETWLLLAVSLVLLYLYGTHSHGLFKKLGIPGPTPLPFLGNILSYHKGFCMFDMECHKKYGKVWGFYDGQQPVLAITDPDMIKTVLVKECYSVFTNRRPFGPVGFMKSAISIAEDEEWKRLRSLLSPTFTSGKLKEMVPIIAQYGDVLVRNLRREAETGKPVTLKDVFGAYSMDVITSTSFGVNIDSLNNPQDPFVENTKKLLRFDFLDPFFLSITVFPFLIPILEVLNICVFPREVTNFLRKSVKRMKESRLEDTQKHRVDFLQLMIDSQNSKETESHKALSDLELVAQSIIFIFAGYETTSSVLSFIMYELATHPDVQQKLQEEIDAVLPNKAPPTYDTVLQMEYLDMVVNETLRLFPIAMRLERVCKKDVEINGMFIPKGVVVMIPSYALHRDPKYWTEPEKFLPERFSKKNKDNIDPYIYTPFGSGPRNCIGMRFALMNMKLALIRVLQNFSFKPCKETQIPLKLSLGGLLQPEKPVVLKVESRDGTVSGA

As a reminder, the AC50 is the midpoint of the concentration-response curve, whichever way the signal moves. With `OCCNCCO`, the call (in test [1]; in [2]; in test [3]; in the test with CYP2C8 (gene 1558); in the test with CYP4A11 (gene 1579); in [6]) was inactive. For the same molecule, the outcome (in [7]; in test [8]; in [9]; in [10]; with CYP3A5 (gene 1577)) was inactive. Further, the AC50 in test [4] is 50 µM (active); in test [5] it was 50 µM (active); with CYP2C9 (gene 1559), 50 µM (active); with CYP2E1 (gene 1571) it was 45 µM (active); in test [11] it was 45.6 µM (active); in test [12] it was 50 µM (active). The AC50 in [13] was 63.4 µM (active).

In the case of `Cc1nccn1-c1ccc(Sc2cccc(C3(C(N)=O)CCOCC3)c2)cc1`, the outcome in test [1] and in test [9] was inactive. Also, the AC50 in test [2] was 18.6 µM (active); in [3], 28.1 µM (active); in [4] it was 9.76 µM (active); in [5], 10.7 µM (active); with CYP2C8 (gene 1558), 12.6 µM (active); in the test with CYP2C9 (gene 1559), 12.2 µM (active). Also, the half-maximal activity concentration (AC50) is 6.52 µM (active) with CYP2E1 (gene 1571); 4.94 µM (active) with CYP4A11 (gene 1579); 4.47 µM (active) in [6]; 32.8 µM (active) in test [7]; 21.9 µM (active) in test [8]; 10.4 µM (active) in test [10]. Further, the concentration at half-maximal activity (AC50) in the test with CYP3A5 (gene 1577) is 19.5 µM (active); in test [11], 11.6 µM (active); in [12] it was 15.1 µM (active); in test [13], 10.7 µM (active).

As for `CCOC(N)=O`, the outcome (in test [1]; in [2]; in test [3]; in test [4]; in [5]; in the test with CYP2C8 (gene 1558)) was inactive. Besides, the result (with CYP2C9 (gene 1559); with CYP2E1 (gene 1571); in the test with CYP4A11 (gene 1579); in [14]; in test [7]; in [8]) was inactive. Further, the molecule was called inactive (in [9]; in test [10]; in the test with CYP3A5 (gene 1577); in [11]; in [12]; in [13]).

As to `NC(N)=O`, the result (in test [1]; in test [2]; in test [3]; in test [4]; in test [5]; with CYP2C8 (gene 1558)) was inactive. The molecule was classed as inactive (with CYP2C9 (gene 1559); with CYP2E1 (gene 1571); with CYP4A11 (gene 1579); in test [6]; in [7]; in test [8]). For the same molecule, the call (in test [9]; in [10]; with CYP3A5 (gene 1577); in test [11]; in [15]; in test [12]) was inactive. For the same molecule, the outcome in test [13] was inactive.
